Assay results from PubChem BioAssay (EPA / NIEHS).
Results filed as inconclusive are left out. The source made the active and inactive calls. How the source made its calls, unless noted: active means hit-call score of the fitted dose curve at least 0.9, where 1 is the maximum; inactive means score below 0.9.

Tests used:
[1] = target: Retinoic acid receptor RXR-alpha (Homo sapiens) (UniProt P19793); experiment: ATG_RXRa_TRANS: Attagene TRANS-FACTORIAL HepG2 Assay for human Retinoid X Receptor alpha (RXRa) (AID 2283012; active means hit-call score of the fitted dose curve at least 0.9, where 1 is the maximum)
Sequence of Retinoic acid receptor RXR-alpha (Homo sapiens) (P19793 whole entry, looked up, the tested form may be a part): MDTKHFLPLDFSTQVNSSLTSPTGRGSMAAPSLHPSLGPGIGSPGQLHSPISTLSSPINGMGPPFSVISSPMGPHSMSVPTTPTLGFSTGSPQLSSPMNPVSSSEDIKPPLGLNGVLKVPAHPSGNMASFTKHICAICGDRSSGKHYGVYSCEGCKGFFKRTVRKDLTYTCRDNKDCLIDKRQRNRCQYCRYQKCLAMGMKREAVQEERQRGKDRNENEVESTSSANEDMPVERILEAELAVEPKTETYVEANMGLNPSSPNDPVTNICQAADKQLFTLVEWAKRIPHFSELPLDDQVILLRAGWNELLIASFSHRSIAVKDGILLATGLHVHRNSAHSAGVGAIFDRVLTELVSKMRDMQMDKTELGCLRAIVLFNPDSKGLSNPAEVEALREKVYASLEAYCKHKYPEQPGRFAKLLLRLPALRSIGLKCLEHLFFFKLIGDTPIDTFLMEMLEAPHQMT
Outline: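 Read-out: fluorescent reporter-transcript fragments quantified by capillary electrophoresis after RT-PCR. Transiently transfected HepG2 cells carrying GAL4-UAS reporters and NR-GAL4 chimeras were exposed to chemical for 24 h; activity scored as increase over DMSO.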

[2] = read-out: E-selectin (Homo sapiens) (UniProt P16581); experiment: BSK_3C_Eselectin: BioMAP Diversity Plus: 3C Assay for Eselectin Biomarker Activity (AID 2283015); conditions: primary human endothelial cells (HUVEC); actives raise or lower the signal
Outline: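 Primary human umbilical vein endothelial cells (3C system), read 24 h after compound addition; E-selectin measured by ELISA. Bidirectional curve fitting against DMSO baseline; cytotoxicity by parallel SRB total-protein staining.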

[3] = read-out: Interleukin-1 alpha (IL1a), IL1A (gene 3552); experiment: BSK_BE3C_IL1a: BioMAP Diversity Plus: BE3C Assay for Interleukin-1 alpha (IL1a) Biomarker Activity (AID 2283016); conditions: primary human bronchial epithelial cells; actives raise or lower the signal
Outline: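 ELISA read-out of IL-1a from human lung bronchial epithelial primary cells, 24 h post-dose. Gain or loss of signal fitted relative to DMSO negative control.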

[4] = read-out: Monocyte Chemoattractant Protein-1 (MCP1), CCL2 (gene 6347); experiment: BSK_3C_MCP1: BioMAP Diversity Plus: 3C Assay for Monocyte Chemoattractant Protein-1 (MCP1) Biomarker Activity (AID 2283017); conditions: primary human endothelial cells (HUVEC); actives raise or lower the signal
Outline: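 Human umbilical vein endothelial cells (3C system) exposed to chemicals for 24 h; MCP-1 quantified by ELISA against the DMSO baseline with bidirectional fitting, and parallel SRB staining used to assess cytotoxicity.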

[5] = read-out: Monocyte Chemoattractant Protein-1 (MCP1), CCL2 (gene 6347); experiment: BSK_4H_MCP1: BioMAP Diversity Plus: 4H Assay for Monocyte Chemoattractant Protein-1 (MCP1) Biomarker Activity (AID 2283018); conditions: primary human endothelial cells (HUVEC); actives raise or lower the signal
Outline: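 HUVEC primary cells, 24 h post-dose, MCP-1 by ELISA. Gain or loss of signal fitted bidirectionally vs DMSO baseline. Cytotoxicity: SRB stain (0.1% after 10% TCA fixation), read 560 nm, parallel cultures.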

[6] = read-out: Human Leukocyte Antigen - DR isotype (HLADR), HLA-DRA (gene 3122); experiment: BSK_3C_HLADR: BioMAP Diversity Plus: 3C Assay for Human Leukocyte Antigen - DR isotype (HLADR) Biomarker Activity (AID 2283019); conditions: primary human endothelial cells (HUVEC); actives raise or lower the signal
Outline: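 HUVEC monoculture, HLA-DR measured by ELISA 24 h after chemical dosing. Fitted bidirectionally against DMSO baseline; parallel SRB staining assessed cytotoxicity, with 3C proliferation read by SRB at 48 h.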

[7] = read-out: Interleukin-8 (IL8), CXCL8 (gene 3576); experiment: BSK_3C_IL8: BioMAP Diversity Plus: 3C Assay for Interleukin-8 (IL8) Biomarker Activity (AID 2283020); conditions: primary human endothelial cells (HUVEC); actives raise or lower the signal
Outline: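 HUVEC, 3C stimulation; 24 h compound exposure; IL-8 read by ELISA; gain or loss of signal fitted relative to DMSO control.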

[8] = read-out: Monokine induced gamma interferon (MIG), CXCL9 (gene 4283); experiment: BSK_3C_MIG: BioMAP Diversity Plus: 3C Assay for Monokine induced gamma interferon (MIG) Biomarker Activity (AID 2283021); conditions: primary human endothelial cells (HUVEC); actives raise or lower the signal
Outline: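 HUVEC, 3C system; 24 h chemical exposure; MIG by ELISA; bidirectional fit vs DMSO baseline.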

[9] = target: human Vitamin D Receptor (VDR), VDR (gene 7421) (UniProt P11473); experiment: ATG_VDR_TRANS: Attagene TRANS-FACTORIAL HepG2 Assay for human Vitamin D Receptor (VDR) (AID 2283022; active means hit-call score of the fitted dose curve at least 0.9, where 1 is the maximum)
Sequence of human Vitamin D Receptor (VDR), VDR (gene 7421) (P11473 whole entry, looked up, the tested form may be a part): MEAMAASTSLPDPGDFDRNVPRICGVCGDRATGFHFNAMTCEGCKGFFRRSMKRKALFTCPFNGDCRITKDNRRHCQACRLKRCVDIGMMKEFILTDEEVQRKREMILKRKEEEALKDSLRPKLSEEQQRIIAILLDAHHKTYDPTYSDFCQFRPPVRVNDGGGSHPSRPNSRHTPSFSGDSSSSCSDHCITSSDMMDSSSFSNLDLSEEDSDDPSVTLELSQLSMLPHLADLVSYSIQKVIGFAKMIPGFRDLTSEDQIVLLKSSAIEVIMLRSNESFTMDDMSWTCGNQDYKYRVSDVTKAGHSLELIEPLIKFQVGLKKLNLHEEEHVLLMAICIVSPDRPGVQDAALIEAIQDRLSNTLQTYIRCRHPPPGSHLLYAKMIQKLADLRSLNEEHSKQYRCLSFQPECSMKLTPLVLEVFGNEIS
Outline: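 HepG2 cells were transiently transfected with GAL4-UAS reporter units and a chimeric VDR-Gal4 construct, then dosed for 24 hours. Reporter mRNA was quantified by RT-PCR, fluorescent labeling, HpaI digestion and capillary electrophoresis; gain of signal analysed vs DMSO.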

[10] = BSK_3C_SRB: Viability Assessment in the BioMAP Diversity Plus: 3C Assay (AID 2283023); conditions: primary human endothelial cells (HUVEC);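 further: fitted both ways against DMSO so a hit may be signal rise or drop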
Outline: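 Human umbilical vein endothelial cells in the 3C system, treated 24 h. Total protein measured by 0.1% sulforhodamine B staining after 10% TCA fixation, read at 560 nm; bidirectional fit versus DMSO.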

[11] = read-out: Matrix Metallopeptidase 1 (MMP1), MMP1 (gene 4312); experiment: BSK_BE3C_MMP1: BioMAP Diversity Plus: BE3C Assay for Matrix Metallopeptidase 1 (MMP1) Biomarker Activity (AID 2283024); conditions: primary human bronchial epithelial cells; actives raise or lower the signal
Outline: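 ELISA read-out of MMP1 in human lung bronchial epithelial primary cultures, 24 h post-dose; bidirectional curve fit vs DMSO baseline, gain or loss of signal scored.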

[12] = BSK_3C_Vis: BioMAP Diversity Plus: 3C Assay for Morphology Visualization (AID 2283025); conditions: primary human endothelial cells (HUVEC);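 further: fitted both ways so gain or loss versus DMSO counts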;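 on AC50: light microscopy image of cell morphology used as background control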
Outline: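 HUVEC, 3C system; light microscopy of morphology at 24 h post-dose. Bidirectional fit vs DMSO baseline. Secondary readout, background-control function.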

[13] = read-out: Pselectin, SELP (gene 6403); experiment: BSK_4H_Pselectin: BioMAP Diversity Plus: 4H Assay for Pselectin Biomarker Activity (AID 2283026); conditions: primary human endothelial cells (HUVEC); actives raise or lower the signal
Outline: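 HUVEC, 24 h chemical exposure; P-selectin read by ELISA. Bidirectional curve fit vs DMSO baseline; gain or loss of signal scored.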

[14] = BSK_4H_SRB: Viability Assessment in the BioMAP Diversity Plus: 4H Assay (AID 2283027); conditions: primary human endothelial cells (HUVEC);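 further: cells exposed to compound for 24 h before staining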;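 on AC50: curves fitted both ways versus DMSO so AC50 may be loss or gain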
Outline: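 HUVEC, 24 h post-dose; 10% TCA fix, 0.1% SRB stain, A560 nm. Total protein = overt cytotoxicity, parallel to biomarker read. Bidirectional fit vs DMSO baseline.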

[15] = BSK_BE3C_SRB: Viability Assessment in the BioMAP Diversity Plus: BE3C Assay (AID 2283028); conditions: primary human bronchial epithelial cells
Outline: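 Human bronchial epithelial primary cells in confluent culture, 24 h after chemical dosing; total protein by 0.1% SRB staining after 10% TCA fixation, read at 560 nm. Bidirectional fitting versus DMSO baseline.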

[16] = read-out: Urokinase-type plasminogen activator receptor (uPAR), PLAUR (gene 5329); experiment: BSK_4H_uPAR: BioMAP Diversity Plus: 4H Assay for Urokinase-type plasminogen activator receptor (uPAR) Biomarker Activity (AID 2283030); conditions: primary human endothelial cells (HUVEC); actives raise or lower the signal
Outline: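 Human umbilical vein endothelial cells in the 4H system, 24 h after chemical dosing. Cell-surface uPAR measured by ELISA, fitted in both directions versus DMSO; cytotoxicity checked by SRB total protein in parallel cultures.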

[17] = read-out: Vascular endothelial growth factor receptor 2 (Homo sapiens) (UniProt P35968); experiment: BSK_4H_VEGFRII: BioMAP Diversity Plus: 4H Assay for Vascular endothelial growth factor receptor 2 (VEGFR2) Biomarker Activity (AID 2283031); conditions: primary human endothelial cells (HUVEC); actives raise or lower the signal;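 on AC50: cell-surface VEGFR2 protein level quantified by ELISA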
Outline: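 Primary human umbilical vein endothelial cells (4H system), 24 h exposure; cell-surface VEGFR2 measured by ELISA. Bidirectional fitting versus DMSO; cytotoxicity checked in parallel by SRB total-protein staining.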

[18] = read-out: Thrombomodulin, THBD (gene 7056); experiment: BSK_3C_Thrombomodulin: BioMAP Diversity Plus: 3C Assay for Thrombomodulin Biomarker Activity (AID 2283029); conditions: primary human endothelial cells (HUVEC); actives raise or lower the signal
Outline: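 HUVEC, 3C conditions; compound 24 h; thrombomodulin by ELISA; bidirectional curve fit vs DMSO baseline; parallel SRB total-protein staining for cytotoxicity.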

Measured: AC50

Sequence of E-selectin (Homo sapiens) (P16581 whole entry, looked up): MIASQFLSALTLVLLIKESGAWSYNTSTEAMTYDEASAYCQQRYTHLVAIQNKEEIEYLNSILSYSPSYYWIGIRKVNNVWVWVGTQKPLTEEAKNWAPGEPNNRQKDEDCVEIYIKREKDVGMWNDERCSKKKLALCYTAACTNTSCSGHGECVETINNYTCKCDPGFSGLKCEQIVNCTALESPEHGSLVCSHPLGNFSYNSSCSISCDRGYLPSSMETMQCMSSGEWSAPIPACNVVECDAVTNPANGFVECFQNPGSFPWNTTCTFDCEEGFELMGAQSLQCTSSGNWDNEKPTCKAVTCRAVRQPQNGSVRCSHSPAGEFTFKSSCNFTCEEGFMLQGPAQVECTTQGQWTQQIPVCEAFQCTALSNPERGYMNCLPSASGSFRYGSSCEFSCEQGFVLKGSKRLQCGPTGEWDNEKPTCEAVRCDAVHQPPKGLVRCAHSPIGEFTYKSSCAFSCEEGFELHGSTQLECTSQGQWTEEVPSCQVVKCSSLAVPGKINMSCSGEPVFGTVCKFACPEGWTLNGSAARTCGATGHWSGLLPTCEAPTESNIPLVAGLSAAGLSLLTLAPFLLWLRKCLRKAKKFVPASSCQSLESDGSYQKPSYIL

Cc1nc(C)nc(N2C[C@@H](C)N(c3ccnc([C@@H](C)O)n3)[C@@H](C)C2)n1
not listed: [18]
inactive: all other assays above

CCc1c(C(=O)NN2CCCCC2)nn(-c2ccc(Cl)cc2Cl)c1-c1ccc(Br)cc1
inactive: [1] | [2] | [3] | [8] | [9] | [11] | [15]
active: [4] 7.54 µM | [5] 5.41 µM | [6] 10.4 µM | [7] 7.69 µM | [10] 9.03 µM | [12] 13.2 µM | [13] 2.66 µM | [14] 6.66 µM | [16] 6.58 µM | [17] 9.41 µM

CCOC(=O)CCC(=O)OCC
not listed: [9]
inactive: all other assays above

CC(CO)OC(C)CO (centres undefined) (tested in a mixture with another compound)
inactive: all assays above

CCOC(=O)C(C)(C)Oc1ccc(Cl)cc1
not listed: [9] | [18]
inactive: all other assays above

CCCCc1ccc2c(n1)[C@@H](c1ccc(OC)cc1C[C@H](C)C(=O)O)[C@H](C(=O)O)[C@H]2c1ccc2c(c1)OCO2
not listed: [9] | [18]
inactive: all other assays above

COc1cc(/C=C/C(=O)CC(=O)/C=C/c2ccc(O)c(OC)c2)ccc1O
inactive: [1] | [9]

CC1=C(/C=C/C(C)=C/C=C/C(C)=C/CO)C(C)(C)CCC1
active: [1] 1.87 µM | [2] 19.3 µM | [6] 25.3 µM
not listed: [18]
inactive: all other assays above

Cc1ccc(C)c(C)c1
not listed: [9]
inactive: all other assays above

Cc1oc(-c2ccccc2)nc1CCOc1cccc2c1ccn2CCC(=O)O
active: [1] 44.9 µM
inactive: all other assays above

CCCCOC(=O)CCCCCCCCC(=O)OCCCC
not listed: [9] | [18]
inactive: all other assays above

Clc1cc(Cl)c(Cl)cc1Cl
not listed: [9] | [18]
inactive: all other assays above

Oc1ccc2c(c1)OC[C@@H](N1CCC(O)(c3ccc(F)cc3)CC1)[C@H]2O
not listed: [9] | [18]
inactive: all other assays above

Nc1ccc(S(=O)(=O)c2ccc(N)cc2)cc1
not listed: [9]
inactive: all other assays above

CC(=O)C(C)=CC1C(C)=CCCC1(C)C (centres undefined)
not listed: [9] | [18]
inactive: all other assays above

COc1cc(S(=O)(=O)O)c(C)cc1N=Nc1c(O)ccc2cc(S(=O)(=O)O)ccc12
inactive: all assays above
